Bioassay records (PubChem)
The list is not random: actives were taken first. Their share in the collection is about 8%.
KB-3-1 tox = qHTS assay for MDR1-selective chemotherapeutics: Primary screen using the parental adenocarcinoma cell KB-3-1; KB-3-1 viability, CellTiter-Glo ATP luminescence, 72 h; Potency, µM (doses to about 46.1 µM), usual class: cytotoxic; 400,000 tested, 1.4% active; AID 1347075, 2019; note: % is set by controls: 0 for no effect and ±100 for the full control effect; nearly all actives have a fitted effect of over 60% in size
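Cytotoxicity in the drug-sensitive parental line KB-3-1 was scored as loss of CellTiter-Glo luminescence following 72 h incubation with compound. Values come from curve fitting of normalized concentration-response data.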
MCF10A rereplic = A quantitative high throughput screen for small molecules that induce DNA re-replication in MCF 10a normal breast cells; Potency, µM (series often up to 46.1 µM), for inactives: top-dose activity, positive = re-replication, most hits filed as activators; 350,000 tested, 2.9% active; MCF 10A DNA re-replication, Hoechst nuclear intensity, 48 h; AID 624296, 2012; note: % of control where 0% means no effect; nearly all actives have a fitted effect of over 50% in size
SW480 rereplic = A quantitative high throughput screen for small molecules that induce DNA re-replication in SW480 colon adenocarcinoma cells; SW480 DNA re-replication, Hoechst DNA content imaging, 48 h; Potency, µM (doses to about 46.1 µM), without a hit: at the highest dose re-replication activation, usual class: activators; 340,000 tested, 1.8% active; AID 624297, 2012; note: % of control where 0% means no effect; nearly all actives have a fitted effect of over 55% in size
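Cells (250 per well) received 23 nL compound or DMSO by pin tool and were kept 48 hr at 37 C, 5% CO2. Nuclei were then stained with Hoechst for 40 min and scanned for DNA content.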
HT1080NT lethal = qHTS for induction of synthetic lethality in tumor cells producing 2HG: qHTS for the HT-1080-NT fibrosarcoma cell line | HT-1080-NT fibrosarcoma viability, CellTiter-Glo ATP luminescence, 48 h | Potency, µM (series often up to 46.1 µM), inactives show top-dose activity, negative = less viability, hits mostly cytotoxic | 360,000 tested, 1.6% active | AID 686970, 2013;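 note: NT is the 2HG producing partner of a matched IDH1 knockdown line; 0% = DMSO-treated cells and -100% = media-only wells without cells; nearly all actives have a fitted effect of over 55% in size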
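Toxicity toward the 2HG-producing NT line was scored as %Activity, normalised to DMSO and no-cell wells, from CellTiter-Glo luminescence after 48 hours' treatment.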
HT1080 IDH1KD tx = qHTS for induction of synthetic lethality in tumor cells producing 2HG: qHTS for the HT-1080-IDH1KD cell line. 360,000 tested, 2% active. HT-1080 IDH1 knockdown viability, ATP luminescence, 48 h. AID 686971, 2013. Potency, µM (doses to about 46.1 µM), for inactives: at the highest dose activity, negative = toxicity, actives largely listed as cytotoxic;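 note: 0% = DMSO wells and -100% = cell-free medium wells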
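Knockdown cells (IDH1KD HT-1080) received compounds 2 h after plating at 750 cells/well and were kept 48 h at 37 °C in 5% FBS RPMI. A CellTiter-Glo luminescence read gave % activity for curve fitting.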
KB-V1 cytotox = qHTS assay for MDR1-selective chemotherapeutics: Primary screen using the drug-selected MDR subline cells KB-V1 | KB-V1 MDR cells viability, CellTiter-Glo, 72 h | 400,000 tested, 3.4% active | Potency, µM (top dose mostly 46.1 µM), most hits filed as cytotoxic; note: % is set by controls: 0 for no effect and ±100 for the full control effect; nearly all actives have a fitted effect of over 60% in size
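qHTS viability screen in drug-selected KB-V1 MDR cells: 72 h compound treatment at 37 degrees C, ATP luminescence end point.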
Active calls of the source: *; i = inactive; u = inconclusive; x = no result given; [ ] = another dose, or the depositor's remark. Calls come from the whole dose curve; as a rule, active = well fitted curve in the direction sought with a large enough effect; inconclusive = small, poorly fitted or top-dose-only effect, or another doubt; inactive = no such curve, though single readings can be large; an effect the other way counts as inactive or inconclusive. Potency is the fitted concentration of half-maximal effect.

SMILES	KB-3-1 tox	MCF10A rereplic	SW480 rereplic	HT1080NT lethal	HT1080 IDH1KD tx	KB-V1 cytotox
Cc1ccc(CNc2ccc3c(c2)OCO3)cc1	u	23µM*	23µM*	u	u	u
COc1cccc(NC(=O)CSc2nnc(-c3ccco3)c(-c3ccco3)n2)c1	u	-5%	-3%	1%	-14%	i
CCN1C(=O)c2cccc3c(S(=O)(=O)N4CCCC4C(=O)O)ccc1c23 (centres undefined)	i	-14%	18µM*	u	17%	i
Cc1ccc2nc(C3CCCN3Cc3nc(CCC(C)C)no3)[nH]c2c1 (centres undefined)	i	-1%	-4%	-12%	-11%	6.5µM*
COc1ccc(NC(=O)CSc2nnc(C3CCCCC3)n2-c2ccccc2)cc1	i	25%	-2%	13%	10%	i
CCn1c(CN2CCCCC2)nc2cc(NC(=O)c3ccc([N+](=O)[O-])cc3)ccc21	i	x	x	x	x	6.5µM*
CCOC(=O)N1CCN(c2c(NCCN(C)Cc3ccccc3)c(=O)c2=O)CC1	i	-9%	-2%	0%	3%	u
CCOC(=O)c1cc(-c2ccccc2)nc2nc(N(CC)CC)sc12	i	5.2µM*	u	u	-19%	i
Cc1cc2cc3c(cc2nc1SCC(=O)Nc1nc(C)c(C)s1)OCO3	u	4.1µM*	4%	-28%	u	i
CCOc1ccccc1N(CC(=O)NCc1ccc(OC)cc1)S(C)(=O)=O	i	3%	-3%	8%	1%	i
CCOC(=O)C1=C(N)Oc2cc(O)ccc2C1c1ccc([N+](=O)[O-])cc1 (centres undefined)	i	u	10%	u	u	i
CN(C)c1nc(NCc2ccccc2)nc(N/N=C/c2ccc3c(c2)OCO3)n1	i	23µM*	26%	-17%	-25%	u
CCOc1ccc(C(=O)/C=C/Nc2ccc(S(=O)(=O)N=C(N)N)cc2)cc1	i	u	u	u	18µM*	i
CC1CCN(C(=O)C(NS(=O)(=O)c2cccc3nsnc23)C(C)C)CC1 (centres undefined)	i	4%	-22%	0%	-5%	i
O=C(CNC(=O)c1ccc([N+](=O)[O-])cc1)N/N=C/c1c[nH]c2ccccc12	u	0%	-6%	6%	-14%	u
COC(=O)c1c(NC(=O)Cc2cccs2)sc(C(=O)NC2CCCCC2)c1C	i	4%	u	2%	3%	i
CCn1cc(C(=O)O)c(=O)c2cc(F)c(N3CCN(C(=O)Nc4ccccc4)CC3)cc21	i	13%	0%	1%[9.24 µM]	-8%	i
COc1ccc(-n2c(C)cc(C(=O)CN3C(=O)C(=O)N(Cc4ccccc4)C3=O)c2C)cc1	u	5.8µM*	8%	u	u	u
Cc1cccc(OCCOCCSc2ncccn2)c1	i	1%	-4%	-1%	-2%	i
NNC(=O)c1ccc2nc(-c3ccc(Br)cc3)cn2c1	i	8%	u	18µM*	u	i
